Most compounds without a hit are left out; they make up all but 3.8% or so of the library.
PLK1 PBD block: PLK1 (human) polo-box domain binding inhibition | AID 720504 | Potency, µM, for inactives: max response, negative = inhibition, hits mostly inhibitors | Plk1 PBD binding of FITC phosphopeptide, fluorescence polarization | 2.8% of 360,000 active; further: potency means the concentration at half of the fitted maximal effect; series mostly up to about 57 µM; on the % scale 0 is the no-effect control and ±100 the full control effect; nearly all actives have a fitted effect of over 65% in size
KCNH2 WT inh: blocks the wildtype human KCNH2 potassium channel; Q12809; U2OS, BacMam KCNH2, thallium flux FluxOr; stronger effect = lower value; activity change, % at 1.84 µM; 0.37% of 340,000 active; AID 720551;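 active means maximum activity change below -70%; inconclusive means maximum activity change between -70% and -50%; inactive means maximum activity change above -50%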; further: on the % scale 0 is the no-effect control and ±100 the full control effect
Target sequence (Q12809 whole entry, looked up): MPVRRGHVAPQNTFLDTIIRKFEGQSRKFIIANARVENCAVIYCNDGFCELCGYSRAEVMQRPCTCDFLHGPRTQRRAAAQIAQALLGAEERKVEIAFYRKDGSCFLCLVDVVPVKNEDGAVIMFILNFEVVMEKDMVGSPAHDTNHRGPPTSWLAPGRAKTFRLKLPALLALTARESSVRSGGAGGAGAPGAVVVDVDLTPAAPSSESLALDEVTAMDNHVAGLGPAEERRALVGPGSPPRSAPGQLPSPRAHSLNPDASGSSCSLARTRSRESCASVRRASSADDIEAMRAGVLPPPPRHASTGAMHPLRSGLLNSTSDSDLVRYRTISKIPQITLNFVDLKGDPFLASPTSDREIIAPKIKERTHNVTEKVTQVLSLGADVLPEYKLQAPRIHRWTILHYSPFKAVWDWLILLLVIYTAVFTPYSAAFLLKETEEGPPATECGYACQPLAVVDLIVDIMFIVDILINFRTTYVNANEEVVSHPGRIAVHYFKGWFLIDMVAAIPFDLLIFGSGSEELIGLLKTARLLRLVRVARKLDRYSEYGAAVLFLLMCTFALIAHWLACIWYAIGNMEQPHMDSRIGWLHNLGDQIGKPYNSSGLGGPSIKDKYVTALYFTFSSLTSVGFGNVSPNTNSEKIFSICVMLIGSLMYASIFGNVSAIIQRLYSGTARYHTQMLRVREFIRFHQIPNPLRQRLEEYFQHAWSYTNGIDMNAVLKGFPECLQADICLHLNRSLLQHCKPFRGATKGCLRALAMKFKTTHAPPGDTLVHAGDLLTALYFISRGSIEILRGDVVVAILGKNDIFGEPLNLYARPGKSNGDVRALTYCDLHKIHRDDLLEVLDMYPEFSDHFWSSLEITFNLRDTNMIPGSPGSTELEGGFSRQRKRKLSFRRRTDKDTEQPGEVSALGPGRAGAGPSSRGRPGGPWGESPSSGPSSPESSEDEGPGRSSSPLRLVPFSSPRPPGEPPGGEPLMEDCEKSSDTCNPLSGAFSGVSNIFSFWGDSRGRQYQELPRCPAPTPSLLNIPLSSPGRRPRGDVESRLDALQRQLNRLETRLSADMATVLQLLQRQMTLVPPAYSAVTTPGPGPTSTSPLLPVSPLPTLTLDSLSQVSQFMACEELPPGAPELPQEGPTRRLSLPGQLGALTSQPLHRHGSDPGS
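U2OS cells transduced with wild-type KCNH2 virus are loaded with FluxOr dye for 45 min, and thallium flux is measured in kinetic reads before and after stimulation buffer. Rate constants are normalized to DMSO controls.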
VDR inhibitor: blocks the human vitamin D receptor; VDR-SRC2-3 peptide fluorescence polarization, 2 h; P11473; Potency, µM, inactives show max response, negative = inhibition, actives largely listed as inhibitors; 0.93% of 400,000 active; further: potency means the concentration at half of the fitted maximal effect; on the % scale 0 is the no-effect control and ±100 the full control effect
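The screen uses fluorescence polarization to detect compounds that interfere with recruitment of the SRC2-3 coactivator peptide to VDR; plates are read after 2 h at room temperature.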
CBFb RUNX1 block: CBF-beta/RUNX1 interaction disruption. 230,000 tested, under 10 active. AlphaScreen CBFb-His/RUNX1-biotin binding, biochemical. Potency, µM (titrated, usually from 59.8 µM), without a hit: at the top dose activity, negative = inhibition, most hits filed as inhibitors. AID 1477; further: % of control where 0% means no effect
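Read-out: AlphaScreen. Format: His-CBF-beta with biotinylated RUNX1 (30 nM each) preincubated 20 min, compound 15 min, Ni-chelate plus streptavidin beads 90 min; room temperature throughout.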
MBNL1 CUG block: blocks human MBNL1 binding to CUG repeat RNA; Q9NR56; TR-FRET MBNL1-His/biotin-(CUG)12 binding, 665/545 ratio; Potency, µM (top dose mostly 57.5 µM), without a hit: at the highest dose activity change, negative = inhibition, hits mostly inhibitors; 0.036% of 280,000 active; active means well fitted inhibition curve with a large enough effect in the signal ratio, with a control signal flat, not every such curve was filed as active; inconclusive means small, poorly fitted or top-dose-only effect, or effect the other way, or a change in a side signal; inactive means no such curve, though single readings can be large or run the other way; the % refers to the signal ratio; further: potency means the concentration at half of the fitted maximal effect; on the % scale 0 is the no-effect control and ±100 the full control effect
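TR-FRET readout: Ex 340 nm, 665/545 nm emission ratio, normalized to buffer-only (basal) and MBNL1-(CUG)12 controls. Complex of MBNL1-His with Biotin-(CUG)12, compounds 92 nM–58 uM, incubated 60 min at room temperature.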
KCNH2 3.1 block: blocks the human KCNH2 3.1 channel isoform | activity change, % (tested at about 1.8 µM) | U2OS KCNH2 3.1, thallium flux FluxOr; stronger effect = lower value | 0.95% of 340,000 active;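 active means maximum activity change below -70%; inconclusive means maximum activity change from -70% to -50%; inactive means maximum activity change above -50%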;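 further: thallium influx rate constant from kinetic fluorescence after stimulation buffer; on the % scale 0 is the no-effect control and ±100 the full control effect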
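Channel expression came from 3.1 mutant virus (1.77 x 10^8 /mL) applied to suspended U2OS cells for 4 h. Flux was tracked with FluxOr dye plus Red40 quencher, and kinetic rate constants normalized to controls.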
* marks the source's active call; other numbers are inactive results; ? = inconclusive; / = not tested or not shown; [ ] = dose if it differs, or a comment. Unless noted, the call rests on the fitted dose curve; in most records, active means well fitted curve in the direction sought with a large enough effect; inconclusive means small, poorly fitted or top-dose-only effect, or another doubt; inactive means no such curve, though single readings can be large; an effect the other way counts as inactive or inconclusive.

SMILES	PLK1 PBD block	KCNH2 WT inh	VDR inhibitor	CBFb RUNX1 block	MBNL1 CUG block	KCNH2 3.1 block
CCN1CCc2nc3sc(C(=O)c4ccccc4)c(N)c3cc2C1	/	/	10%	/	/	/
CC1=C(C#N)C(c2ccc(O)cc2)C2=C(CC(C)(C)CC2=O)N1 (stereo unspecified)	1%	-1	1%	5%	9%	14
O=C(NCCc1ccccc1C(F)(F)F)c1cc(COc2ccccc2)on1	3%	-18	/	/	/	-111*
CCCN1C(=O)c2[nH]nc(-c3ccccc3O)c2C1c1cccc(OCc2ccccc2)c1 (stereo unspecified)	/	/	12%	/	/	/
Cc1ccc(NC(=O)CCCN2C(=O)c3cccc4cccc(c34)C2=O)cc1	27µM*	1	-22%	-5%	-1%	-6
CCc1ccc(-c2cn3c(n2)sc2cc(C(=O)NC4CCCCCC4)ccc23)cc1	/	/	-11%	/	/	/
CCc1c(C)sc(NC(=O)C2CCCO2)c1C#N (stereo unspecified)	24µM*	-3	?	3%	18%	5
CCOC(=O)c1csc(NC(=O)CSc2nnc(C3CC3)n2C)n1	27µM*	13	-19%	5%	-2%	-10
Oc1c(Cl)cc(Cl)cc1/C=N/c1nc(-c2ccc(Cl)cc2)cs1	-13%	-6	-10%	-8%	-2%	5
Cc1oc(-c2ccccc2)cc1C(=O)Nc1cccc(/C=C/C(=O)O)c1	21µM*	1	-8%	-7%	-4%	7
O=C(NCc1ccc(Cl)cc1)C(=O)NCC(c1ccco1)S(=O)(=O)c1cccs1 (stereo unspecified)	/	/	8%	/	/	/
CCC(=O)Nc1ccc(C2C(=O)c3ccccc3C2=O)cc1	24µM*	-8	-11%	/	?	23
N#Cc1c(NC(=O)C2CC(c3ccccc3O)=NO2)sc2c1CCC2 (stereo unspecified)	19µM*	2	7%	2%	-17%	6
C/C=C/COc1nc2c(c(=O)n(C)c(=O)n2C)n1C	3µM*	-2	-15%	4%	6%	-6
Cn1c(CNC(=O)CNC(=O)c2cccc(Cl)c2)cc(=O)n(C)c1=O	-1%	3	7%	/	-7%	5
CCOc1ccc(NC(=O)CCC(=O)c2ccc(Br)cc2)cc1	21µM*	16	-30%	/	13%	0
O=C(c1ccc[nH]1)N1O[C@@H]2C=C[C@H]1C2	-4%	-10	-21%	/	/	/
O=C(O)c1cccc(COc2ccc3c(c2)CCC3)c1	-8%	6	-7%	2%	4%	-112*
Cc1ccc(C)c(OCCn2cc(/C=C(\C#N)C(=O)NCC3CCCO3)c3ccccc32)c1 (stereo unspecified)	30µM*	11	-18%	4%	4%	-11
Cc1nc(SCC(=O)c2ccccc2)n[nH]1	27µM*	1	50µM*	8%	2%	18
CC(C)(C)OC(=O)N/N=C\c1ccc(OC(=O)c2ccco2)cc1	24µM*	2	-3%	2%	0%	4
COc1ccc(-c2coc3cc(O)ccc3c2=O)c(O)c1O	/	/	50µM*	/	/	/
Nc1ncnc2c1ncn2[C@@H]1O[C@H](CNCc2ccccc2)[C@@H](O)[C@H]1O	-14%	-2	-1%	/	/	-19
Cc1cc(N2CCC(C(=O)Nc3ccccc3Cl)CC2)n2nc(C)c(-c3ccc(Cl)cc3)c2n1	/	/	-18%	/	/	/
O=C(Nc1ccc(Cl)cc1Cl)c1ccc2c(c1)OCCO2	3%	-1	-7%	/	/	10
SMILES	PLK1 PBD block	KCNH2 WT inh	VDR inhibitor	CBFb RUNX1 block	MBNL1 CUG block	KCNH2 3.1 block
CCn1cc2nc(SCc3cc(C)ccc3C)n(Cc3ccc(Cl)cc3)c(=O)c2n1	/	/	13%	/	/	/
CCOC(=O)C1(CCOc2ccccc2)CCN(Cc2cccn2-c2ncccn2)CC1	3%	-90*	2%	12%	-18%	-101*
CCc1ccccc1NC1=NCC(=O)N1C1CCCC1	30µM*	-2	-27%	1%	-4%	-26
COc1ccccc1C(=O)N/C(=C\c1cn(S(=O)(=O)N(C)C)c2ccccc12)C(=O)NCCCn1ccnc1	/	/	24%	/	/	/
CCC1CN(C(=O)Nc2ccc(Br)cc2F)c2ccccc2S1 (stereo unspecified)	/	/	21%	/	/	/
CC(C)(C)C(=O)Nc1sc2c(c1C(=O)Nc1ccccn1)CCCC2	27µM*	4	-25%	4%	0%	8
CC1(C)CC(=O)c2cc(NC(=O)c3ccccc3)c(=O)oc2C1	27µM*	2	-29%	4%	?	3
Nc1cccc(-c2cn3cccnc3n2)c1	30µM*	-11	-21%	-1%	/	-41
CCNC(=O)CC1C(=O)N(c2ccc(F)cc2)C(=O)N1Cc1ccccn1 (stereo unspecified)	27µM*	-5	?	4%	-3%	16
COc1cc(-c2cn[nH]c2N)cc(OC)c1OC	-1%	-7	-9%	-3%	8%	-79*
CC(C)NC(=O)COc1coc(CN2CCN(Cc3ccccc3)CC2)cc1=O	-10%	0	-17%	/	7%	-2
Cc1nc(C)c(-c2ccc(SCc3cccc(F)c3)nn2)s1	-23%	0	-2%	/	194%	-94*
CCOC(=O)c1cn(CC#N)c2cc(F)c(F)cc2c1=O	-4%	-70*	-3%	5%	-1%	-4
O=C(Nc1nnc(COc2ccc(F)cc2)s1)c1cccs1	-12%	6	1%	5%	6%	-7
CCN(CC)C(=O)CSc1nc2ccsc2c(=O)n1CCCC(=O)NCCc1ccc(S(N)(=O)=O)cc1	3.8µM*	/	?	1%	3%	9
CC(=O)Oc1cccc(N2C(=O)C3C(C2=O)C2C=CC3C23CC3)c1 (stereo unspecified)	-4%	-5	4%	2%	-1%	1
N#C/C(=C\c1c(Cl)cccc1Cl)c1nc2ccccc2[nH]1	-10%	10	-13%	12%	0%	9
CC(C)N1CSC(=S)N(Cc2ccccc2)C1	?	4	79µM*	-9%	-9%	18
CCN(CC)c1ccc(C(=O)N2CCN(Cc3ccccc3)CC2)cc1	?	/	-5%	-8%	12%	2
COc1ccc(OC)c(/C=N/n2c(COc3ccccc3)n[nH]c2=S)c1	-13%	2	-4%	/	100%	16
Cc1ccc(CN2CCC(NC(=O)c3ccccc3)CC2)cc1	30µM*	20	-11%	/	-13%	?
O=C(CSc1nnc(-c2ccc3c(c2)OCO3)o1)Oc1ccccc1	/	/	15%	/	/	/
COC(=O)c1nc(NC(=O)C(C)C)n[nH]1	21µM*	-43	7%	0%	-21%	-18
